From paper PMC5540273 (PLoS ONE, 2017)

Legend:
Settings in all cases: concentration: 1 μM, replicates: in singlicate; n = 1
[1] = test system: GRK4
[2] = test system: GRK7
[3] = test system: GSK3A
[4] = test system: GSK3B
[5] = test system: T1, HASPIN
T1 construct: gene GSG2

[6] = test system: HCK
[7] = test system: HIPK1
[8] = test system: HIPK2
[9] = test system: HIPK3
[10] = test system: HIPK4
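Further: KINOMEscan kinase panel screen.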

SMILES	%Inh [1] [%]	%Inh [2] [%]	%Inh [3] [%]	%Inh [4] [%]	%Inh [5] [%]	%Inh [6] [%]	%Inh [7] [%]	%Inh [8] [%]	%Inh [9] [%]	%Inh [10] [%]
Cc1c(Cn2c(C)nn3c(=O)cc(N4CCOC(C)C4)nc23)cccc1C(F)(F)F (centres unmarked) [GSK2344444]	0	0	0	10	0	0	0	0	7	0
Cl.Oc1cccc(Nc2ccnc3cc(-c4ccncc4)ccc23)c1 [GW494601]	0	0	23	0	55	97.7	0	0	0	0
O=c1cc(N2CCOCC2)nc2n(Cc3cccc(F)c3)ccn12 [GSK2297430]	1	0	0	11	4	0	0	0	9	0
CCc1nc(-c2cccc(C)c2)c(-c2ccnc(NCc3ccccc3)c2)s1	9	0	12	0	41	5	21	0	0	7
COCCNC(=O)c1ccc(-c2cc(C(=O)NC3CC3)cc(F)c2C)cc1 [GW868318]	7	28	0	42	0	24	23	15	35	17
